From PubChem BioAssay AID1159580 (chemical genetic matrix, 2015)
Hit rate of the full screen: of about 5,500 compounds, about 2,000 (36%) were called active. Inconclusive results (about 18%) are left out. No stated cut-off is given here; in the data, active means normalized growth mostly below about 0.91 (no sharp cut-off); inconclusive means no clear call, values can overlap the other calls; inactive means mostly above about 0.92. The list shows a part of the results.

Assay: chemical genetic growth profiling, strain panel (AID 1159580);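 further: tested at 20 µM; growth read once vehicle control cultures reached saturation at 30 °C; 1 = growth at the plate median or of vehicle wells; lower values mean less growth of the strain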
Details: growth OD

Measured: normalized growth

C[C@H]1[C@H](C)CC[C@]2(CO)CC[C@]3(C)C(=CCC4[C@@]5(C)CC[C@H](O)C(C)(C)C5CC[C@]43C)[C@H]12 (some centres not stated)
inactive: S. cerevisiae deletion strains, locus YKL009W, strain mrt4, active compounds read low 1.01 | S. cerevisiae deletion strains, locus YKL068W, active compounds read low 1.02 | S. cerevisiae deletion strains, locus YKL085W, strain MDH1 (second series), active compounds read low 1.04 | S. cerevisiae deletion strains, locus YKL085W, strain MDH1, active compounds read low 1.04 | S. cerevisiae deletion strains, locus YKL160W, strain elf1, active compounds read low 0.995 | S. cerevisiae deletion strains, locus YKL190W, strain CNB1, active compounds read low 1.01 | S. cerevisiae deletion strains, locus YKR001C, strain vps1, active compounds read low 1.03 | S. cerevisiae deletion strains, locus YKR026C, strain gcn3, active compounds read low 0.997 | S. cerevisiae deletion strains, locus YKR091W, strain srl3, active compounds read low 0.988 | S. cerevisiae deletion strains, locus YLL001W, strain dnm1, active compounds read low 1.01 | S. cerevisiae deletion strains, locus YLL026W, active compounds read low 1.01 | S. cerevisiae deletion strains, locus YLL041C, strain sdh2, active compounds read low 1 | S. cerevisiae deletion strains, locus YLR027C, strain aat2, active compounds read low 0.976 | S. cerevisiae deletion strains, locus YLR039C, strain RIC1, active compounds read low 1.08 | S. cerevisiae deletion strains, locus YLR058C, strain SHM2, active compounds read low 1.02 | S. cerevisiae deletion strains, locus YLR102C, strain apc9, active compounds read low 1.02 | S. cerevisiae deletion strains, locus YLR113W, strain HOG1, active compounds read low 0.967 | S. cerevisiae deletion strains, locus YLR221C, strain rsa3, active compounds read low 0.986 | S. cerevisiae deletion strains, locus YLR258W, strain gsy2, active compounds read low 0.989 | S. cerevisiae deletion strains, locus YLR262C, strain YPT6 (second series), active compounds read low 1.04 | S. cerevisiae deletion strains, locus YLR262C, strain YPT6, active compounds read low 1.08 | S. cerevisiae deletion strains, locus YLR268W, strain sec22, active compounds read low 1.03 | S. cerevisiae deletion strains, locus YLR320W, strain mms22, active compounds read low 0.987 | S. cerevisiae deletion strains, locus YLR330W, strain CHS5, active compounds read low 1.01 | S. cerevisiae deletion strains, locus YLR342W, strain FKS1 (second series), active compounds read low 1 | S. cerevisiae deletion strains, locus YLR342W, strain FKS1, active compounds read low 0.989 | S. cerevisiae deletion strains, locus YLR357W, strain rsc2, active compounds read low 0.999 | S. cerevisiae deletion strains, locus YLR370C, strain arc18, active compounds read low 1 | S. cerevisiae deletion strains, locus YLR371W, strain rom2, active compounds read low 1.03 | S. cerevisiae deletion strains, locus YLR384C, strain iki3, active compounds read low 0.974 | S. cerevisiae deletion strains, locus YLR418C, strain cdc73, active compounds read low 1.03 | S. cerevisiae deletion strains, locus YML016C, strain PPZ1, active compounds read low 1.02 | S. cerevisiae deletion strains, locus YML032C, strain rad52, active compounds read low 1.02 | S. cerevisiae deletion strains, locus YML120C, strain ndi1, active compounds read low 0.988 | S. cerevisiae deletion strains, locus YML124C, strain tub3, active compounds read low 1.03 | S. cerevisiae deletion strains, locus YMR058W, strain fet3, active compounds read low 1 | S. cerevisiae deletion strains, locus YMR078C, strain ctf18, active compounds read low 1.03 | S. cerevisiae deletion strains, locus YMR125W, strain sto1, active compounds read low 1.01 | S. cerevisiae deletion strains, locus YMR129W, active compounds read low 0.988 | S. cerevisiae deletion strains, locus YMR205C, strain PFK2, active compounds read low 0.98 | S. cerevisiae deletion strains, locus YMR223W, strain ubp8, active compounds read low 1.02 | S. cerevisiae deletion strains, locus YMR231W, strain pep5, active compounds read low 1 | S. cerevisiae deletion strains, locus YMR263W, strain SAP30, active compounds read low 1.01 | S. cerevisiae deletion strains, locus YMR307W, strain GAS1, active compounds read low 1.06 | S. cerevisiae deletion strains, locus YNL067W, strain RPL9B, active compounds read low 1.01 | S. cerevisiae deletion strains, locus YNL071W, strain lat1, active compounds read low 0.995 | S. cerevisiae deletion strains, locus YNL183C, strain NPR1, active compounds read low 0.967 | S. cerevisiae deletion strains, locus YNL209W, strain ssb2, active compounds read low 0.988 | S. cerevisiae deletion strains, locus YNL233W, strain BNI4, active compounds read low 1.01 | S. cerevisiae deletion strains, locus YNL248C, strain rpa49, active compounds read low 1 | S. cerevisiae deletion strains, locus YNL250W, strain rad50, active compounds read low 1.04 | S. cerevisiae deletion strains, locus YNL271C, strain bni1, active compounds read low 1.02 | S. cerevisiae deletion strains, locus YNL298W, strain CLA4, active compounds read low 1.01 | S. cerevisiae deletion strains, locus YNL307C, strain MCK1, active compounds read low 1.04 | S. cerevisiae deletion strains, locus YNL322C, strain KRE1 (second series), active compounds read low 0.99 | S. cerevisiae deletion strains, locus YNR049C, strain mso1, active compounds read low 0.99 | S. cerevisiae deletion strains, locus YNR052C, strain pop2, active compounds read low 1.01 | S. cerevisiae deletion strains, locus YOL006C, strain TOP1, active compounds read low 1.07 | S. cerevisiae deletion strains, locus YOL012C, strain htz1 1.12 | S. cerevisiae deletion strains, locus YOL147C, strain pex11, active compounds read low 1.02 | S. cerevisiae deletion strains, locus YOR001W, strain rrp6, active compounds read low 0.946 | S. cerevisiae deletion strains, locus YOR061W, strain CKA2, active compounds read low 1.01 | S. cerevisiae deletion strains, locus YOR069W, strain VPS5, active compounds read low 1.01 | S. cerevisiae deletion strains, locus YOR070C, strain gyp1, active compounds read low 0.975 | S. cerevisiae deletion strains, locus YOR080W, strain dia2, active compounds read low 0.992 | S. cerevisiae deletion strains, locus YOR083W, strain WHI5, active compounds read low 0.995 | S. cerevisiae deletion strains, locus YOR106W, strain vam3, active compounds read low 1.01 | S. cerevisiae deletion strains, locus YOR136W, strain idh2, active compounds read low 1.03 | S. cerevisiae deletion strains, locus YOR144C, strain elg1, active compounds read low 1.02 | S. cerevisiae deletion strains, locus YOR184W, strain ser1, active compounds read low 1.01 | S. cerevisiae deletion strains, locus YOR231W, strain MKK1, active compounds read low 0.996 | S. cerevisiae deletion strains, locus YOR265W, strain rbl2, active compounds read low 0.986 | S. cerevisiae deletion strains, locus YOR270C, strain vph1, active compounds read low 0.984 | S. cerevisiae deletion strains, locus YOR290C, strain snf2, active compounds read low 0.998 | S. cerevisiae deletion strains, locus YOR316C, strain cot1, active compounds read low 1.03 | S. cerevisiae deletion strains, locus YPL051W, strain arl3, active compounds read low 0.998 | S. cerevisiae deletion strains, locus YPL078C, strain atp4, active compounds read low 0.993 | S. cerevisiae deletion strains, locus YPL106C, strain sse1, active compounds read low 1.09 | S. cerevisiae deletion strains, locus YPL240C, strain hsp82, active compounds read low 1.01 | S. cerevisiae deletion strains, locus YPL241C, strain CIN2, active compounds read low 0.995 | S. cerevisiae deletion strains, locus YPL256C, strain CLN2, active compounds read low 1.07 | S. cerevisiae deletion strains, locus YPR119W, strain clb2, active compounds read low 1.03 | S. cerevisiae deletion strains, locus YPR141C, strain kar3, active compounds read low 1.04 | S. cerevisiae deletion strains, locus YPR163C, strain tif3, active compounds read low 1.03 | S. cerevisiae deletion strains, locus YPR167C, strain met16, active compounds read low 1.02 | S. cerevisiae deletion strains, strain wtn01, active compounds read low 1.01 | S. cerevisiae strains, strain wild type, active compounds read low 1
